From the supplement of paper PMC11417369
± gives the standard deviation of the averaged measurements. In all, about 25,000 sequences were measured (“ln(normalized median fluorescence intensity)”: median about 8.6, highest 2% from about 10 on). The full list was thinned out, with the highest values kept by preference.

System: PfAP2-EXP AP2 domain (GST-tagged)
Assay: gcPBM binding intensity (ln(normalized median fluorescence intensity)); higher = stronger DNA binding
How it was run: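 An Agilent 4 × 180k array of primer-extended double-stranded 36-bp intergenic genomic probes, with negative controls, was incubated for 1 h with GST-tagged P. falciparum DNA-binding domains expressed in E. coli. Alexa488 anti-GST antibody detected bound protein, scanned at 488 nm. Binding intensity is the highest Masliner-normalised natural-log median intensity across replicate spots of either probe orientation.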

“TCACATACATTACTTACACACCATATTAAGATATAC [CACACA_site4415]” and “ATTTATATTCCAATATGTACATATTTTCGTATAACC [XGTACX_site8507]” are within error of each other in “gcPBM binding intensity (ln)” value: 8.68 ± 0.43 for the first, 8.88 ± 0.35 for the second.

“AAATTTCAATAATCTACACACATAAAAAAACAAAAG [CACACA_site1702]” and “TACAATTTTTTAAATGCACACAAAAGGAATAAATAA [CACACA_site8075]” are within error of each other in “gcPBM binding intensity (ln)” value: 8.82 ± 0.52 for the first, 8.78 ± 0.16 for the second.

“GAAAAAAGAAATTAAACATGCATCTGCAAATTTAAA [TGCATGCA_site974]” and “TGAATACTTATGTTCGCACACATGCAAATTAAAAAA [CACACA_site4048]” are within error of each other in “gcPBM binding intensity (ln)” value: 8.34 ± 0.42 for the first, 8.62 ± 0.22 for the second.

“ACTATAAATATATACACATGCGCACACACAAGTGGG [TGCATGCA_site432]” and “TCTTATTCAAACGTAAAACGAAGAAGAAAAAAAAAA [CACACA_negctrl_site149]” are within error of each other in “gcPBM binding intensity (ln)” value: 8.77 ± 0.39 for the first, 8.49 ± 0.41 for the second.

“ATACACAAATGCATACGTACATATATATATATATAT [XGTACX_site3504]” and “AATGTACAAATACGTACACACATATATATATATATA [CACACA_site1542]” are within error of each other in “gcPBM binding intensity (ln)” value: 10.2 ± 0.33 for the first, 10.1 ± 0.42 for the second.

First: ATAATAAAAATAAAATGTACATACATAAATATATAT [XGTACX_site6228]
Second: AAAATAATAAATAAATGTACATATATATATATATAT [XGTACX_site3078]
The “gcPBM binding intensity (ln)” value of the first is lower: 8.62 ± 0.28 for the first, 10.2 ± 0.47 for the second.

First: AAAATAATGTATATATGTACATATAAATATATATAT [XGTACX_site8081]
Second: GTTATAAATGCATATACACACATACGTACATACATA [CACACA_site7655]
The “gcPBM binding intensity (ln)” value of the first is higher: 9.32 for the first, 8.79 ± 0.23 for the second.

“TATTTCATATGAAGAAGTACTATTAATAATTTCCTT [XGTACX_site6587]” and “TATTATTTTAATTATTCACACATTATTATAAAAATT [CACACA_site5538]” are the same in “gcPBM binding intensity (ln)” value: 8.3 ± 0.28 for the first, 8.3 ± 0.33 for the second.

“ATTATTCGTTTTAAATGTACTCATATAAACGATAAA [XGTACX_site7866]” and “GGATATAACAAACACACACACACATATATATATATT [CACACA_site4141]” are within error of each other in “gcPBM binding intensity (ln)” value: 8.52 ± 0.3 for the first, 8.59 ± 0.19 for the second.

“AAATCGAACAAATTATGTACTAAAAAAAAAATTTAT [XGTACX_site6399]” and “AATATGTATCCATACACACATACATTTTATTTGCAA [CACACA_site874]” are within error of each other in “gcPBM binding intensity (ln)” value: 8.39 ± 0.4 for the first, 8.65 ± 0.45 for the second.

“AAAAAAAATTAAAATAAAATATAAATATAAAATATA [GTGCAC_negctrl_site714]” and “TGATATATATATATATATATAACACACGCAAAAAAA [TGCATGCA_negctrl_site240]” are within error of each other in “gcPBM binding intensity (ln)” value: 8.23 ± 0.24 for the first, 8.73 ± 0.51 for the second.

“ATATATATATATATAACACACGCAAAAAAATTAAAT [CACACA_site8395]” and “AGCAAAAATTAAATAAATAAATATATATATATATAT [TGCATGCA_negctrl_site449]” are the same in “gcPBM binding intensity (ln)” value: 10.2 ± 0.26 for the first, 10.2 ± 0.63 for the second.

First: TACAAAAAAATAAAAAAAATTAAATAAATAAATATA [CACACA_negctrl_site45]
Second: ATATATATATATAACACACGCAAAAAAATTAAATAA [CACACA_site1400]
The “gcPBM binding intensity (ln)” value of the first is lower: 8.17 ± 0.37 for the first, 9.96 ± 0.11 for the second.

“ATATATATATATACATGTACATATATACATTATATT [XGTACX_site936]” and “ATATATATATACATATGTACATATATATTTATACAT [XGTACX_site2463]” are within error of each other in “gcPBM binding intensity (ln)” value: 9.99 ± 0.45 for the first, 9.64 ± 0.33 for the second.

“ATATATATATATATATGTACATATATACATATACAT [XGTACX_site2350]” and “ATCATGTTATATACATGTACATATATATATATATAT [XGTACX_site1329]” are within error of each other in “gcPBM binding intensity (ln)” value: 9.99 ± 0.43 for the first, 10.2 ± 0.3 for the second.

First: TGTTATATGTTCAAATGTACAAATCATATACATGTT [XGTACX_site3192]
Second: TTATGGTTATACATATGTACATATATATATATATAT [XGTACX_site1494]
The “gcPBM binding intensity (ln)” value of the first is lower: 8.45 ± 0.38 for the first, 10.3 ± 0.2 for the second.

“TATGTATCAAATAAATGTACATATATATATATATAT [XGTACX_site2189]” and “ATATATATATATATATGTACATATGTTAGGATCAAA [XGTACX_site8626]” are within error of each other in “gcPBM binding intensity (ln)” value: 10.1 ± 0.49 for the first, 10.2 ± 0.33 for the second.

“ATCATGTTATATACATGTACATATATATATATATAA [XGTACX_site609]” and “AAAGATACTTTCCTCAAACACACAAAACTATACAAC [CACACA_site1475]” are within error of each other in “gcPBM binding intensity (ln)” value: 8.51 ± 0.4 for the first, 8.79 ± 0.45 for the second.

“AAATTAAAATAATAATTCTACAAATTAATTTATCAT [XGTACX_negctrl_site44]” and “TATTTAAAACTATACACATGCATTATATAAAGATAT [TGCATGCA_site702]” are within error of each other in “gcPBM binding intensity (ln)” value: 7.97 ± 0.49 for the first, 8.79 ± 0.4 for the second.

“AAAATAATATTTAATACACACATAATTATAATATAA [CACACA_site782]” and “AATGTTTTTGTGAGATGTATAAATTTTATTTTATTT [XGTACX_negctrl_site413]” are within error of each other in “gcPBM binding intensity (ln)” value: 8.48 ± 0.32 for the first, 8.38 ± 0.38 for the second.

“ATATAACACAAGGGCACACATATACCTTTCCTTTTT [CACACA_site412]” and “ATTAATTTTAATAAAGGTACACGTAGTTTTTTATTA [XGTACX_site7868]” are within error of each other in “gcPBM binding intensity (ln)” value: 8.77 ± 0.36 for the first, 8.16 ± 0.34 for the second.

“AAAAAAAAAATATGTACACACATATAAAATACATAA [CACACA_site6869]” and “TTTTTTTTTTTTTTTTTTTTTTTATGTTCTTAAAAA [GTGCAC_negctrl_site62]” are within error of each other in “gcPBM binding intensity (ln)” value: 8.56 ± 0.3 for the first, 8.02 ± 0.67 for the second.
